Drawing on the OligoGym collection, this text covers sensor-assay potency score (higher = more potent) for 40 sequences.
Note: reference of the scale not given here.

The first assay concerns the target PRB2. As to the kind of experiment: pooled miR-30 sensor sort-seq; sequence = guide strand. To be noted: shRNA.
As to TTCGGGACTTGTTGTCTCCTTG, the sensor-assay potency score (higher = more potent) was -0.146.
For TTGTTGTCTCCTTGTGGGGGTG, the sensor-assay potency score (higher = more potent) was -1.06.
The sequence AGGAGATCGAGAACTTCGGGAC yielded a sensor-assay potency score (higher = more potent) of -1.14.
On the same count and under the same terms, the value for TCGAGAACTTCGGGACTTGTTG was -0.988; that for GAGGAGATCGAGAACTTCGGGA was -0.989.

Another assay addresses PRDM11. The assay is described as above. Particulars: shRNA.
As for TGTTGTTGCACACTGACTGTAG, the sensor-assay potency score (higher = more potent) worked out at 0.562.
On to TCCGACAATAATCTCATCCAAA, for which the sensor-assay potency score (higher = more potent) was -1.56.
Still for that read-out and setting: the value for TAAGCATGTCTAATTCTGCCTG was -0.386; that for TTGCACACTGACTGTAGGCGTC was -0.555; that for TTCTGGGTTATCCAGAACCTGC was -1.79.
Same read-out and setting: the value for TAATTCTGCCTGGAGCTCCCGA was -0.672.
TCATCCAAACCAACTTACCTGC came in with a sensor-assay potency score (higher = more potent) of -0.593.
In turn, TTGTTGTTGCACACTGACTGTA registered a sensor-assay potency score (higher = more potent) of -0.0431.
TTTTCTTCTTCTTAGCTTGGGG came in with a sensor-assay potency score (higher = more potent) of -0.102.
In turn, TTCTTCTTCTTAGCTTGGGGGT showed a sensor-assay potency score (higher = more potent) of -0.763.
Still for that read-out and setting: the result for TTTCTTCTTCTTAGCTTGGGGG reads -0.807; that for TATATTCTGCACACCATGGGTC, 0.141.

For a further assay, the target named is PREB. Described as above. Particulars: shRNA.
As to TTCTGCAGTGGATCGGAGCTAA, the sensor-assay potency score (higher = more potent) was determined as 0.0919.
On to TTGATGTGCCTGGAAGCGCAGG, for which the sensor-assay potency score (higher = more potent) was -0.963.
On the same count and under the same terms, the result for TTGCACTGTGAAGAGTCGCAGG reads -0.529; that for AAAGTCTGTCTGCACCGCCTGC, -1.08; that for TTCTTTATGCCTGTCTTGGCGG, -0.991.
Sequence TTCACTGACATCGAGGCAGGAG returned a sensor-assay potency score (higher = more potent) of 0.301.
Same read-out and setting: the value for TTCGTGGGCTTTGAACTCCAGA was -1.33.
The same measure, in the same setting: the result for TTGTGGGGAATTTGCACTGTGA reads -0.563; that for ATCGGAGCTAAAGTCTGTCTGC, -0.682.
On the same count and under the same terms, the result for TAAAGTCTGTCTGCACCGCCTG reads -0.668; that for TTGAACTCCAGAACCTTCTCCA, 0.863; that for TAAGGGTAGACTACCTAGGAAC, -1.26.

A further assay has as its target PRKAR1B. The assay is described as above. To be noted: shRNA.
On to TAACGCTGAATGTTCCTCTTGA, for which the sensor-assay potency score (higher = more potent) stood at 0.692.
As for TCCATCTTCAAACTGGACGGGC, the sensor-assay potency score (higher = more potent) is -0.749.
The same measure, in the same setting: the value for TCTAGGATGGAGACCTTGCTGA was -0.482.
With TGCTGTATAACAGTCTCCCCAG, the sensor-assay potency score (higher = more potent) is -0.318.
TATAACAGTCTCCCCAGCGATG: the sensor-assay potency score (higher = more potent) was -1.57.
Consider TTGCTGTATAACAGTCTCCCCA, for which the sensor-assay potency score (higher = more potent) was -0.886.
On to TTCCTTCTCCAGCTTCTCGAAG, for which the sensor-assay potency score (higher = more potent) was -1.27.
In turn, TTGATCAACGACATAGAAGTTG came in with a sensor-assay potency score (higher = more potent) of -0.313.
The same measure, in the same setting: the result for AACTCCTCGTACATCTTGCGTT reads -1.1; that for TTTCTCTCCATCTTCAAACTGG, -0.327; that for TACACCTCGGCACTCACGCCTC, -1.12.
